Inconclusive results are not listed. The source made the active and inactive calls. Unless noted, the call rests on the fitted dose curve; in most records, active means well fitted curve in the direction sought with a large enough effect in the repeat runs; inconclusive means weak or mixed curves; inactive means no such curve, though single readings can be large; an effect the other way counts as inactive or inconclusive.
Tests used:
[1] = A CellTox Green Cytotoxicity Assay to monitor cytotoxicity in HepG2 cells - 8 hour (AID 1224890); further: nearly all actives have a fitted effect of over 45% in size
Outline: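 Real-time, homogeneous cytotoxicity readout: dead-cell DNA staining by CellTox Green in HepG2 monolayers, fluorescence measured at timed intervals up to 40 h of continuous compound exposure.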

[2] = qHTS assay to identify small molecule antagonists of the estrogen receptor alpha (ER-alpha) signaling pathway using the BG1 cell line in the presence of 0.1 nM 17-beta-estradiol - cell viability counter screen (AID 1259241); further: nearly all actives have a fitted effect of over 40% in size
Outline: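 Live-cell protease activity (CellTiter-Fluor fluorescence, 30 min) was read in the same wells after VM7Luc4E2 cells had been exposed to compounds with 0.1 nM 17beta-estradiol for 22 hr at 37C.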

[3] = qHTS assay to identify small molecule antagonists of the androgen receptor (AR) signaling pathway using the MDA cell line in the presence of 0.5 nM R1881 - cell viability counter screen (AID 1259242); further: nearly all actives have a fitted effect of over 45% in size
Outline: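 Cytotoxicity toward MDA-kb2 cells is measured by CellTiter-Fluor live-cell protease fluorescence after 16 hr compound exposure at 37C in the presence of 0.5 nM R1881 stimulator.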

[4] = biological target: Estrogen receptor (Homo sapiens) (UniProt P03372); experiment: qHTS assay to identify small molecule antagonists of the estrogen receptor alpha (ER-alpha) signaling pathway using the BG1 cell line in the presence of 0.1 nM 17-beta-estradiol (AID 1259244); further: nearly all actives have a fitted effect of over 50% in size
Outline: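 After 5 days in hormone-depleted medium (charcoal-stripped serum, no phenol red), VM7Luc4E2 cells were seeded, incubated 24 h, then co-treated with compound and 0.1 nM (final) estradiol for 22 h before luminescence detection.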

[5] = qHTS assay to identify small molecule HDAC inhibitors (AID 1259364); further: top concentration of the series differs between compounds; nearly all actives have a fitted effect of over 45% in size
Outline: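 Homogeneous cell-based luminescent assay of endogenous class I/II HDAC activity; HCT-116 cells, 2 h compound exposure, 30 min HDAC-Glo development at RT.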

[6] = qHTS assay to identify small molecule HDAC inhibitors - cell viability counter screen (AID 1259365); further: series mostly up to about 92 µM; nearly all actives have a fitted effect of over 50% in size
Outline: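 HCT-116 (wild type), 1,500 cells/well, overnight 37C/5% CO2; compound in DMSO 2hr; CellTiter-Glo 30min RT; luminescence read.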

[7] = qHTS assay to identify small molecule agonists of the sonic hedgehog signaling (Shh) pathway - cell viability counter screen (AID 1259366); further: nearly all actives have a fitted effect of over 50% in size
Outline: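 CellTiter-Fluor fluorescence read-out, 1 hr at 37C, added after 23hr compound exposure. Cells: 3T3 Gli1-Luc, an NIH/3T3 clone with stably integrated Gli1-Luc reporter, plated 4hr before compound.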

[8] = qHTS assay to identify small molecule antagonists of the sonic hedgehog signaling (Shh) pathway - cell viability counter screen (AID 1259367); further: nearly all actives have a fitted effect of over 55% in size
Outline: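 NIH/3T3-derived Gli1-Luc reporter cells (2,000 per well) rested 4 hr at 37 C, then received DMSO compounds plus conditioned medium. After 23 hr of treatment, CellTiter-Fluor was added for 1 hr at 37C and fluorescence read.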

[9] = qHTS assay to identify small molecule agonists of the sonic hedgehog signaling (Shh) pathway (AID 1259368; calls by dose curve;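 further: NIH/3T3-derived 3T3Gli1-Luc cells carrying a stable Gli1-driven firefly luciferase reporter; series mostly up to about 92 µM; nearly all actives have a fitted effect of over 15% in size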)
Outline: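 Steps: seed 3T3 Gli1-Luc cells, incubate 4 hr at 37 C, pin-transfer compounds in DMSO alongside a positive control, incubate 24 hr, add luciferase detection reagent, wait 30 min at room temperature, read luminescence.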

[10] = qHTS assay to identify small molecule antagonists of the sonic hedgehog signaling (Shh) pathway (AID 1259369; calls by dose curve; further: nearly all actives have a fitted effect of over 45% in size)
Outline: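 Inhibition of Shh signalling is measured as reduced Gli1-response-element firefly luciferase output in an NIH/3T3-derived stable reporter clone stimulated with conditioned medium for 24hr.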

[11] = biological target: Estrogen receptor beta (Homo sapiens) (UniProt Q92731); experiment: qHTS assay to identify small molecule agonists of the estrogen receptor beta (ER-beta) signaling pathway (AID 1259377; active means well fitted activation curve with a large enough effect in the signal ratio in the repeat runs, not every such curve was filed as active; the % refers to the signal ratio)
Outline: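 Beta-lactamase reporter readout: fluorescence of LiveBLAzer B/G FRET substrate after 2 h at room temperature, following 16 h compound treatment of ER-beta-UAS-bla HEK293T cells at 37C in 2% charcoal-stripped FBS medium.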

[12] = biological target: Estrogen receptor beta (Homo sapiens) (UniProt Q92731); experiment: qHTS assay to identify small molecule antagonists of the estrogen receptor beta (ER-beta) signaling pathway (AID 1259378; active means well fitted inhibition curve with a large enough effect in the signal ratio in the repeat runs, not every such curve was filed as active; the % refers to the signal ratio)
Outline: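 ER-beta-UAS-bla HEK293T (GripTite) cells in 2% charcoal-stripped FBS medium were preincubated 6 hr at 37C, dosed with compound, then stimulated with 1 nM E2 (final) for 16 hr; beta-lactamase reporter read by B/G FRET fluorescence after 2 hr substrate loading.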

[13] = qHTS assay to identify small molecule agonists of the androgen receptor (AR) signaling pathway in the presence of an antagonist - cell viability counter screen (AID 1259379);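 further: MDA-kb2 human breast cancer cells carrying an MMTV luciferase reporter; series mostly up to about 92 µM; nearly all actives have a fitted effect of over 25% in size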
Outline: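 Fluorescence from CellTiter-Fluor, added after 15 hr and read 1 hr later, gave cell viability. Cells were MDA-kb2 exposed to compounds (15 concentrations) in the presence of 3.0uM nilutamide at 37C, 0% CO2.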

[14] = qHTS assay to identify small molecule agonists of the estrogen receptor beta (ER-beta) signaling pathway - cell viability counter screen (AID 1259380); further: nearly all actives have a fitted effect of over 30% in size
Outline: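 Same-well viability counter screen. Cells: ER-beta-UAS-bla HEK293T, plated 6 hr before compound, in 2% charcoal-stripped FBS. Compound exposure 16 hr, 37C; viability by CellTiter-Glo luminescence after 30 min at room temperature.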

[15] = qHTS assay to identify small molecule antagonists of the estrogen receptor beta (ER-beta) signaling pathway - cell viability counter screen (AID 1259382); further: series mostly up to about 92 µM; nearly all actives have a fitted effect of over 55% in size
Outline: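 Following a 6 hr plating period, HEK293T cells carrying a UAS-driven beta-lactamase reporter under ER-beta control received compounds and 1nM E2 (final). After 16 hr at 37C and 2 hr substrate loading, CellTiter-Glo luminescence indicated viability.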

[16] = biological target: Estrogen receptor (Homo sapiens) (UniProt P03372); experiment: qHTS assay to identify small molecule agonists of the estrogen receptor alpha (ER-alpha) signaling pathway in the presence of an antagonist (AID 1259383; calls by dose curve; further: top concentration of the series differs between compounds; nearly all actives have a fitted effect of over 15% in size)
Outline: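 Cells are hormone-deprived for 5 days (charcoal-stripped FBS, no phenol red), plated for 24hr, spiked with 10.0nM ICI-182,780, then dosed at 15 concentrations. After 22hr at 37C, ONE-Glo luminescence reports ERE-luciferase activity.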

[17] = qHTS assay to identify small molecule agonists or antagonists of the thyroid stimulating hormone receptor (TSHR) signaling pathway - wild type cell line counter screen (AID 1259384; calls by dose curve)
Outline: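 Wild-type HEK293 cells were plated 18 h at 37 C/5% CO2, pin-dosed with compound plus Ro20-1724 medium, held 30 min at room temperature, then given cAMP-d2 and anti-cAMP-cryptate; fluorescence was read after 1 h. Fifteen concentrations, triplicate.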

[18] = qHTS assay to identify small molecule phospholipidosis (PLD) inducers (AID 1259344; active means well fitted curve in the direction sought with a large enough effect; an effect the other way counts as inactive or inconclusive)
Outline: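 HepG2 cells on collagen I, attached 4 h at 37 C, were co-treated with compound and LipidTOX Red dye for 24 h at 37 C, then fixed with paraformaldehyde plus Hoechst 33342 and imaged by high-content microscopy for phospholipid accumulation.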
On the % scale 0 is the no-effect control and ±100 the full control effect.

Chain of Estrogen receptor (Homo sapiens) (P03372 whole entry, looked up): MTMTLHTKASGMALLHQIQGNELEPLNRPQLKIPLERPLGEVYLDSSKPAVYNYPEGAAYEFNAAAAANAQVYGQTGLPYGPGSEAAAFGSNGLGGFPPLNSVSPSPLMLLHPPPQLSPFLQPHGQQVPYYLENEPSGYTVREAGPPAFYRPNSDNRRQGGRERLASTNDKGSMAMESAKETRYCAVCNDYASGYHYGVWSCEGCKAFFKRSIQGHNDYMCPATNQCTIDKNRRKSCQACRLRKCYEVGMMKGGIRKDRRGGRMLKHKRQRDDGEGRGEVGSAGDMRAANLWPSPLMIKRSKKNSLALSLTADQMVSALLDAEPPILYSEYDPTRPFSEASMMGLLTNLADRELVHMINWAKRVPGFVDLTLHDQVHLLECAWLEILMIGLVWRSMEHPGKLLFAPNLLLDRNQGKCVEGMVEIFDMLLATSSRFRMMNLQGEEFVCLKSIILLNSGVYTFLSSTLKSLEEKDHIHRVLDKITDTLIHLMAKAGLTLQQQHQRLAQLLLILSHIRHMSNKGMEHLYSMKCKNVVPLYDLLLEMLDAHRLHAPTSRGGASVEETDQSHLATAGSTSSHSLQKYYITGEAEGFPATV
Chain of Estrogen receptor beta (Homo sapiens) (Q92731 whole entry, looked up): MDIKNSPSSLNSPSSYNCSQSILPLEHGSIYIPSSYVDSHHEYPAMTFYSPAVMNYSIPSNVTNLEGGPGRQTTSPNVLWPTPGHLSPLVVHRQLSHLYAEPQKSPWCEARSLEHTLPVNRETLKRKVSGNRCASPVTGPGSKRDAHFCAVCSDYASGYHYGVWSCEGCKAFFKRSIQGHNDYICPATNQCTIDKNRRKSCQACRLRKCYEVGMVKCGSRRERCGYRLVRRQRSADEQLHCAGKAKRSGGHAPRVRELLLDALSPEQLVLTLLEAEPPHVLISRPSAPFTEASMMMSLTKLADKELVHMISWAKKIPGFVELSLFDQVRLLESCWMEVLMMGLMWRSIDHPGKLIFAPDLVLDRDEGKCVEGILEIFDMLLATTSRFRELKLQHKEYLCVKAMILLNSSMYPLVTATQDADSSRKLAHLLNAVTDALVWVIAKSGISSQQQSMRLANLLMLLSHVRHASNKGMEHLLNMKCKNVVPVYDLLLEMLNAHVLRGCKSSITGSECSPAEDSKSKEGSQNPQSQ

CC(C)(C)CCCCCCOC(=O)c1ccccc1C(=O)OCCCCCCC(C)(C)C
inactive: Potency [1] | Potency [2] | Potency [3] | Potency [4] | Potency [5] | Potency [6] | Potency [7] | Potency [8] | Potency [9] | Potency [10] | Potency [11] | Potency [12] | Potency [13] | Potency [14] | Potency [15] | Potency [16] | Potency [17]

N[C@@H](Cc1cc(I)c(O)c(I)c1)C(=O)O
inactive: Potency [1] | Potency [2] | Potency [3] | Potency [4] | Potency [18] | Potency [5] | Potency [6] | Potency [7] | Potency [8] | Potency [9] | Potency [10] | Potency [13] | Potency [14] | Potency [15] | Potency [16] | Potency [17]

COc1cc(NS(=O)(=O)c2ccc(N)cc2)nc(C)n1
inactive: Potency [1] | Potency [2] | Potency [3] | Potency [4] | PLD induction [18] -3.88% [at 7.66 µM] | Potency [5] | Potency [6] | Potency [7] | Potency [8] | Potency [9] | Potency [10] | Potency [13] | Potency [14] | Potency [15] | Potency [16] | Potency [17]

C=CC(=O)O
inactive: Potency [1] | Potency [2] | Potency [3] | Potency [4] | Potency [18] | Potency [5] | Potency [6] | Potency [7] | Potency [8] | Potency [9] | Potency [10] | Potency [12] | Potency [13] | Potency [14] | Potency [15] | Potency [16] | Potency [17]

CC(=O)OC(C)C[N+](C)(C)C (stereo not given)
inactive: Potency [1] | Potency [2] | Potency [3] | Potency [4] | Potency [18] | Potency [5] | Potency [6] | Potency [7] | Potency [8] | Potency [9] | Potency [12] | Potency [13] | Potency [14] | Potency [15] | Potency [16] | Potency [17]

CC(C)(C)C(O)/C=C/c1ccc2c(c1)OCO2 (stereo not given)
inactive: Potency [1] | Potency [2] | Potency [3] | Potency [4] | Potency [18] | Potency [6] | Potency [7] | Potency [8] | Potency [9] | Potency [10] | Potency [11] | Potency [12] | Potency [13] | Potency [14] | Potency [15] | Potency [16] | Potency [17]

Nc1nc2ccc(OC(F)(F)F)cc2s1
inactive: Potency [1] | Potency [2] | Potency [3] | Potency [4] | Potency [18] | Potency [6] | Potency [7] | Potency [8] | Potency [9] | Potency [10] | Potency [11] | Potency [12] | Potency [13] | Potency [14] | Potency [15] | Potency [17]
